# USP7 inh = blocks human USP7 ubiquitin-rhodamine cleavage | actives 0.3% (n = 47,000) | purified USP7, Ub-rhodamine cleavage fluorescence | inhibition, % at 20 µM
# Target sequence (Q93009 whole entry, looked up): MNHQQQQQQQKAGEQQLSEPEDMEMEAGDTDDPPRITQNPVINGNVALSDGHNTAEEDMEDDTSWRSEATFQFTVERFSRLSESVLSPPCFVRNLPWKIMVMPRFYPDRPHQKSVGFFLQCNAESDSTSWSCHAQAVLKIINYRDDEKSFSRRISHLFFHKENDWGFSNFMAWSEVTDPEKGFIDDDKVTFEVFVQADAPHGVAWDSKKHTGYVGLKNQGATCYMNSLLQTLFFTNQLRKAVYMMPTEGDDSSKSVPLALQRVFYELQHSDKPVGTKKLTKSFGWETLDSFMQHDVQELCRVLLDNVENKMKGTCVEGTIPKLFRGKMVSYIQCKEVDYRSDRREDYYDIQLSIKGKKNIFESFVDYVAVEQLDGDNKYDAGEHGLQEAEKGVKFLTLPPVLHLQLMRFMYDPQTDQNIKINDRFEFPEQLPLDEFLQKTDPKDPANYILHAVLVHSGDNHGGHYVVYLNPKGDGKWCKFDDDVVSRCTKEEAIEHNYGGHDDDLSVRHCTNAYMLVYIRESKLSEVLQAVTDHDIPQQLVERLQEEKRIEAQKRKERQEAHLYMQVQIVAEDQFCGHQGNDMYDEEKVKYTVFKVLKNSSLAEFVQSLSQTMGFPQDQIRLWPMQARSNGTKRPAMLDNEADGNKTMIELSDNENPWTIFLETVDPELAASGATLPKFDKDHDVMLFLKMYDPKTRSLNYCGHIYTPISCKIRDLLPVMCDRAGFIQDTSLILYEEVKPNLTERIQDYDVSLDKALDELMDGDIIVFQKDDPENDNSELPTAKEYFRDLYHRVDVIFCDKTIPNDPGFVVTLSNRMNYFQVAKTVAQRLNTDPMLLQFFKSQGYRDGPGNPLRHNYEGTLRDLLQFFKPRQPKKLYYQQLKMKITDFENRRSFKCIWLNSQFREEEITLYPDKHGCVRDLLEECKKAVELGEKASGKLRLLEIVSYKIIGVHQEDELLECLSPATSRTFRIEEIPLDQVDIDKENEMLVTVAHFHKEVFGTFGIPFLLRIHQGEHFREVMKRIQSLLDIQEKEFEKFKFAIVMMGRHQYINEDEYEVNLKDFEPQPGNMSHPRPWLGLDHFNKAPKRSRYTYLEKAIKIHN
# USP10 inh = blocks human USP10 ubiquitin-rhodamine cleavage. AID 1645856. actives 1.1% (n = 47,000). inhibition, % at 20 µM. purified USP10, Ub-rhodamine fluorescence, 60 min
# USP8 block = blocks human USP8 ubiquitin-rhodamine cleavage | actives 4.2% (n = 47,000) | purified USP8, Ub-rhodamine cleavage fluorescence, 30 min | inhibition, % at 20 µM | P40818
# UCHL1 inh = human UCHL1 deubiquitinase inhibition | P09936 | purified UCHL1, Ub-rhodamine cleavage fluorescence | inhibition, % at 20 µM | actives 0.2% (n = 47,000) | AID 1645859
# A number is an active result; i = inactive. This is a sample that favours compounds with a hit; in the whole collection about 4.6% have one here. Cut-off read from the data, not from the text of the source: active = inhibition above about 30%; inactive = the rest.
SMILES,USP7 inh,USP10 inh,USP8 block,UCHL1 inh
Cc1ccc(C)c(Cn2nnc3c(=O)[nH]c(C4CCN(S(=O)(=O)c5ccc(S(=O)(=O)N6CCOCC6)cc5)CC4)nc32)c1,i,i,55.8,i
O=C(Nc1ccccc1F)c1nc(-c2cn(-c3ccc(F)cc3)nn2)no1,i,i,90,i
O=C(Nc1cc(S(=O)(=O)Nc2ccc(Cl)cc2)ccc1O)c1cc2c(s1)CCC2,60,70,99,33
Cn1c(SCC(=O)c2ccc(F)cc2)nnc1-c1cc2ccccc2o1,i,i,41,i
O=C(Nc1nc2ccccc2s1)C1CC(=O)N(c2ccccc2)C1 (configuration not stated),i,i,i,i
Cc1ccc(CNC(=O)CCc2c(C)nc3c(c(C)nn3-c3ccc(C)cc3)c2C)cc1,i,i,34,i
CC1(C)CC2CC(C)(CN2Cc2c(O)ccc3ccccc23)C1 (configuration not stated),i,i,87,i
Cc1ccc(-n2ccnc2N2CCN(CC(=O)Nc3ccccc3F)CC2)cc1,i,i,i,i
O=C(Nc1cccc(Cl)c1)N1CCC(c2cc(-c3ccco3)n[nH]2)CC1,i,i,80,i
O=C(NCc1ccccc1)C(Cc1ccccc1)NS(=O)(=O)c1ccc2c(c1)OCCO2 (configuration not stated),i,i,31,i
CCOc1ccccc1NC(=O)N1CCCN(c2ncccc2C#N)CC1,i,i,i,i
COCCNc1nnc(-c2ccncc2)s1,i,i,i,i
CCc1nnc(-c2cc(S(=O)(=O)N3CCN(c4ccccn4)CC3)c[nH]2)o1,i,i,40,i
C/C=C/C=C/[C@@H]1Cc2cc(O)cc(O)c2O1,i,33,74,61
Cc1ccc2c(NCc3ccc4c(c3)OCO4)c(-c3nc(C)no3)cnc2n1,i,i,61,i
O=c1c(-c2nc(C3CC3)no2)cccn1Cc1nc(-c2ccccc2F)no1,i,i,i,i
Cc1ccc2cc3c(nc2c1)OC(=O)N(Cc1ccc(C)o1)C3,i,i,50,i
O=S(=O)(Nc1ccc2[nH]ncc2c1)c1ccc(Cl)cc1F,i,i,37,i
CCCn1cnc2nc(CSc3ccccc3NC(=O)C(C)C)cc(=O)n21,i,i,i,i
CC(C)CC1NC(=O)C2CC(O)CN2C1=O (configuration not stated),i,i,i,i
Cc1cccnc1Nc1cc(C2CCCN(C(=O)c3ncccn3)C2)ccn1 (configuration not stated),i,i,i,i
CC(C(=O)NCCc1ccccc1)n1nc(-c2ccccc2)c2cc(Cl)ccc21 (configuration not stated),i,i,31,i
Cn1cc(-c2noc(Cc3cccc(C(F)(F)F)c3)n2)ccc1=O,i,i,i,i
N#Cc1cccnc1N1CCN(C(=O)Nc2cccc3ccccc23)CC1,i,i,91,i
Cc1ccc2onc(CC(=O)N(C)c3ccc(F)cc3)c2c1,i,i,i,i
SMILES,USP7 inh,USP10 inh,USP8 block,UCHL1 inh
Cc1ccccc1NC(=O)C(Sc1ccc(NC(=O)c2ccccc2C(=O)O)cc1)c1ccccc1 (configuration not stated),i,i,i,i
COC(=O)CCC(c1ncc(C(F)(F)F)cc1Cl)S(=O)(=O)c1ccccc1 (configuration not stated),i,i,31,i
O=S(=O)(Nc1ccc(Oc2ccccc2)cc1)c1ccccc1,i,i,34.4,i
Cc1ccc(CNC(=O)Cn2c(=O)n(CCCC(=O)NCc3ccc(F)cc3)c(=O)c3ccccc32)cc1,i,44,43,i
CCNC(=O)O[C@H]1CN(C(=O)NCC)[C@H]2CC[C@@H](N3CCOCC3)[C@@H]1C2,i,i,i,i
Cc1ccc(-c2nc(Cn3cnc4ccccc4c3=O)cs2)cc1,i,i,37,i
O=C(Cn1cnc(S(=O)(=O)N2CCCCC2)c1)Nc1ccc2c(c1)OCO2,i,i,59,i
O=C(Nc1ccccc1C(F)(F)F)c1cccc(S(=O)(=O)Nc2cc(C(F)(F)F)ccc2Cl)c1,i,43,i,i
CCc1nc2c3cnn(-c4ccc(C)c(C)c4)c3ncn2n1,i,i,i,i
O=C(O)Cn1cc(C(=O)C2CC2)c2ccccc21,i,i,i,i
Cc1cc(C(=O)NC2CCN(Cc3ccccc3)CC2)c(C)o1,i,i,i,i
Cc1ccccc1NC(=O)CSc1nccn(-c2ccc(F)c(F)c2)c1=O,i,i,i,i

# Bioassay records deposited in PubChem by Buhrlage Lab, Dana-Farber Cancer Institute and Novartis Institutes for BioMedical Research (Cambridge, Mass).
